# Test results: PubChem BioAssay AID463173 (ICCB-Longwood Screening Facility, Harvard Medical School, 2010)
# The campaign covered roughly 52,000 compounds. About 4,300 (8.3%) were called active. The full list was thinned out, with actives kept by preference. Values without a mark were called inactive. No stated cut-off is given here; in the data, active means survival mostly below about 52% (no sharp cut-off); inactive means mostly above about 56%.
# Tested on: DeltatarO mutant
# Experiment: S. aureus survival, RN4220 and DeltatarO strains – OD600, teichoic acid synthesis inhibitors, primary screen (AID 463173)
# Conditions: S. aureus RN4220 wild type/DeltatarO growth, OD600, 18 h, hits give low values, screened at 18.75 µg/mL (by protocol)
row,SMILES,survival
1,CCCCOC(=O)c1ccc(Nc2ncnc3[nH]ncc23)cc1,55%
2,CCOC(=O)c1ccc(-c2ccc(/C=C(\C#N)C(=O)Nc3ccc(C)cc3OC)o2)cc1,76%
3,COc1cccc(CNC(=O)c2[nH]c3cc(C)ccc3c2Sc2ccccc2)c1,83%
4,Cc1cc(C)cc(NC(=O)c2cc(C)nc3c2c(C)nn3-c2ccccc2)c1,-5% (active)
5,CCOc1ccccc1NC(=O)CC(c1ccc(F)cc1)N1Cc2ccccc2C1=O (stereo not drawn),99%
6,Cc1ccc(NCc2nnc(SCc3cc(C)ccc3C)o2)c(C)c1,91%
7,CCNC(=O)c1cnc2sc(N3CCCCCC3)nn2c1=O,81%
8,Cc1cccc(C)c1NS(=O)(=O)c1ccc(NS(=O)(=O)c2ccc3c(c2)OCCO3)cc1,110%
9,Cc1ccc(C(=O)Nc2ccccc2C(=O)OCc2cc(=O)n3nc(C(C)C)sc3n2)cc1,78%
10,Cc1ccc(C)c(-c2[nH]c3c(c2-c2c(-n4cccc4)n(C)c(=O)n(C)c2=O)c(=O)n(C)c(=O)n3C)c1,64%
11,CCOC(=O)N1CCc2c(sc3c2c(=O)n(CCc2ccccc2)c(=O)n3Cc2c(F)cccc2Cl)C1,85%
12,COc1ccc(Nc2nc(Nc3ccc(OC)cc3OC)nc(N3CCOCC3)n2)c(OC)c1,14% (active)
13,COc1ccc(C(=O)/C=C/c2cn(CC(O)CN(CC(C)C)CC(C)C)c3ccccc23)cc1OC (stereo not drawn),91%
14,COC(=O)CNC(=O)c1cc2sccc2n1Cc1ccccc1,97%
15,Cc1cccc(OCC(=O)Nc2ccc(Cl)c(-c3nc4ccccc4[nH]3)c2)c1,38% (active)
16,CCCS(=O)(=O)c1ncc(Cl)c(C(=O)Nc2c(C(=O)c3ccccc3)oc3ccccc23)n1,102%
17,O=C(C1COc2ccccc2O1)N(Cc1cccnc1)c1nc2c(F)cccc2s1 (stereo not drawn),84%
18,Cc1ccccc1C(=O)Nc1sc2c(c1C(=O)N1CCC(C)CC1)CCC(C)C2 (stereo not drawn),-3% (active)
19,COc1ccc(NC(=O)C2=CC(c3ccc4c(c3)OCO4)=NS(=O)(=O)N2C)cc1OC,79%
20,COc1ccc(NC(=O)CCS(=O)(=O)c2ccc3nc(C)sc3c2)cc1Cl,44%
21,CCOC(=O)CSc1nnc(-c2ccc(OC)cc2)o1,66%
22,O=C(Nc1ccc(-c2nc3cc(NC(=O)c4ccccc4Cl)ccc3o2)cc1)c1ccccc1Cl,83%
23,CCOC(=O)c1c(C)c(C(=O)NCCc2ccc(OC)cc2)c(C)n1C,99%
